{"source": "PubChem BioAssay AID651828", "about": "(ICCB-Longwood Screening Facility, Harvard Medical School, 2012)", "note": "The campaign covered roughly 20,000 compounds. About 25 (0.1%) were called active. This is one part of a sample in which actives are shown more often than they occur. Unmarked numbers belong to inactive results. Cut-off read from the data, not from the text of the source: active = % bound below about 75%; inactive = the rest."}
{"biological_target": "Nucleoprotein (Rift valley fever virus (strain ZH-548 M12)) (UniProt P21700)", "sequence (P21700 whole entry, looked up)": "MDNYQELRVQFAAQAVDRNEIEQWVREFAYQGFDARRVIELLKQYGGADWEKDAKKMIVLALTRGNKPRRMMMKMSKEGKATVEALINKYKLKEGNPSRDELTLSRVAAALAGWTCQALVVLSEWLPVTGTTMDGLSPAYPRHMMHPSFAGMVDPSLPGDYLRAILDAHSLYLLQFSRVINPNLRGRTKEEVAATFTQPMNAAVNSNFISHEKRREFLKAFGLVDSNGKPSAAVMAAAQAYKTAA", "assay": "inhibitors of RVFV nucleoprotein–RNA binding, primary screen, biochemical, fluorescence polarization (AID 651828)", "conditions": "RVFV N-RNA binding, active compounds read low, concentration not given here"}
{"smiles": "CCCCOc1ccc(C(C)(C#N)CC#N)cc1", "note": "(stereo not drawn)", "% bound": "102%"}
{"smiles": "COc1ccc(-c2nc3c(c(=O)c4ccccc4n3C)c(=O)n2Cc2ccco2)cc1", "% bound": "95.8%"}
{"smiles": "Nc1nonc1C(=NCc1ccccc1)NO", "% bound": "96.3%"}
{"smiles": "CCN(CC)CCN1C(=O)C(O)=C(C(=O)/C=C/c2ccco2)C1c1ccc(OC)cc1", "note": "(stereo not drawn)", "% bound": "97.9%"}
{"smiles": "O=C1c2ccccc2C(=O)N1CCc1nn[nH]n1", "% bound": "93.6%"}
{"smiles": "CCOC(=O)Nc1sccc1C(N)=O", "% bound": "96.8%"}
{"smiles": "CC(C)Nc1ncccn1", "% bound": "104%"}
{"smiles": "O=C(CC1SC(=NC2CC3C=CC2C3)NC1=O)Nc1ccc(Cl)cc1", "note": "(stereo not drawn)", "% bound": "89.9%"}
{"smiles": "COCn1c(=O)[nH]c2ccccc21", "% bound": "91.1%"}
{"smiles": "Cn1c(=O)n(Cc2ccco2)c(=N)c2c3c(sc21)CCCC3", "% bound": "106%"}
{"smiles": "CCNC(=O)N1c2ccccc2Sc2ccccc21", "% bound": "93.8%"}
{"smiles": "CC(=O)Nn1nc2c(n1)C(=NNC(=O)c1ccccc1)c1nn(NC(C)=O)nc1C2=NNC(=O)c1ccccc1", "% bound": "98.5%"}
{"smiles": "Cc1cccc(N2CCN(C(=O)N(C)C)CC2)c1C", "% bound": "77.7%"}
{"smiles": "O=C(OCCN1C(=O)c2ccccc2C1=O)Oc1ccccc1", "% bound": "93.9%"}
{"smiles": "COc1ccc(N=Nc2c(-c3ccc(OC)cc3)[nH]oc2=O)cc1", "% bound": "75.1%"}
{"smiles": "O=C(CCc1ccccc1)NNc1ccc(F)cc1", "% bound": "104%"}
{"smiles": "CCC(C)NC(=S)NC1CCCCC1", "note": "(stereo not drawn)", "% bound": "112%"}
{"smiles": "O=S1(=O)CC(S(=O)(=O)c2ccccc2)c2ccccc21", "note": "(stereo not drawn)", "% bound": "92.2%"}
{"smiles": "CSc1n[nH]c(N)c1-c1ccccn1", "% bound": "93.7%"}
{"smiles": "Cc1nnsc1C(=O)Nc1ccc(C(N)=O)cc1", "% bound": "96.7%"}
{"smiles": "C=CCn1c(O)c(N=N)c2ccccc21", "% bound": "97.3%"}
{"smiles": "Cc1ccccc1C(=O)Nc1cccc(N(C)C)c1", "% bound": "99.1%"}
{"smiles": "CC12CCC(O)CC1=CCC1C2CCC2(C)/C(=N/N)CCC12", "note": "(stereo not drawn)", "% bound": "94%"}
{"smiles": "O=c1[nH]c(NCCCN2CCOCC2)nnc1-c1ccccc1", "% bound": "93.9%"}
{"smiles": "CN(C(=O)c1cc2cccnc2n(C)c1=O)c1ccccc1", "% bound": "93.7%"}
{"smiles": "CCOc1ccc(NC(=O)CSc2nc(=O)n(CCCN3CCOCC3)c3c2CCCC3)cc1", "% bound": "105%"}
{"smiles": "CC1CCCCN1S(=O)(=O)CCNC(=O)c1ccccc1", "note": "(stereo not drawn)", "% bound": "89.1%"}
{"smiles": "COc1ccc(CCNC(N)=O)cc1OC", "% bound": "94.3%"}
{"smiles": "CS(=O)(=O)NCC(c1cccs1)N1CCc2ccccc21", "note": "(stereo not drawn)", "% bound": "95.9%"}
{"smiles": "COCC(C)N=CC1=C(O)CC(C)(C)CC1=O", "note": "(stereo not drawn)", "% bound": "94.3%"}
{"smiles": "CNC(=O)O/N=C/c1nn(C)cc1Br", "% bound": "94.8%"}
{"smiles": "CN(C)C(=O)c1cc(Br)ccc1Cl", "% bound": "99.9%"}
{"smiles": "CC[C@H](CO)Nc1nc(NCc2ccccc2O)c2ncn(C(C)C)c2n1", "% bound": "98.6%"}
{"smiles": "Cc1cc(C)cc(C(=O)NC(=S)Nc2ccc3[nH]c(=O)[nH]c3c2)c1", "% bound": "98.5%"}
{"smiles": "Cc1c(Cl)cccc1NC(=O)CCn1cnc2ccccc2c1=O", "% bound": "81.8%"}
{"smiles": "O=S(=O)(c1ccccc1)c1ccc(I)cc1", "% bound": "96.7%"}
{"smiles": "Cc1[nH]nc2c1C1C(C2)C1(C)C", "note": "(stereo not drawn)", "% bound": "96.4%"}
{"smiles": "COC(=O)c1ccc(COc2ccc3c(oc(=O)c4cc(OC)ccc43)c2C)o1", "% bound": "87.4%"}
{"smiles": "CC(C)CN1C(=O)C=CC1=O", "% bound": "86.4%"}
{"smiles": "CC(Cn1cnc2ccccc21)C(=O)N/N=C/c1ccccc1", "note": "(stereo not drawn)", "% bound": "98.5%"}
{"smiles": "Cc1cc(Cl)ccc1NNC(=O)c1snnc1C", "% bound": "109%"}
{"smiles": "COc1ccc(C(=O)c2cnc3ccccn23)cc1Cl", "% bound": "96.7%"}
{"smiles": "Cc1nc(SCC#N)c2c3c(sc2n1)CCCC3", "% bound": "103%"}
{"smiles": "COc1ccc(N2CCN(C(C)=C3C(=O)c4ccccc4C3=O)CC2)cc1", "% bound": "96.4%"}
{"smiles": "c1ccc2c(c1)CC(Nc1ccc3cn[nH]c3c1)C2", "% bound": "84.9%"}
{"smiles": "O=C1C=C(Nc2ccccc2)C(=O)N1Cc1ccccc1", "% bound": "102%"}
{"smiles": "CP(=O)(O)CN1CCN(CP(C)(=O)O)CC1", "% bound": "93%"}
{"smiles": "O=C(CC(F)(F)F)Nc1ccccn1", "% bound": "94%"}
{"smiles": "O=C(CC12CC3CC(CC(C3)C1)C2)Nc1ccc(N2CCN(C(=O)c3ccco3)CC2)cc1", "% bound": "89.8%"}
{"smiles": "CC1=Nc2c(ccc3cccnc23)C1(C)C", "% bound": "45.3% (active)"}
{"smiles": "O=c1[nH][nH]c(=O)n1/N=C/C=C\\c1ccccc1", "% bound": "101%"}
{"smiles": "CN(C)c1ccc(/C=C2\\SC(=Nc3ccccc3)N(CCO)C2=O)cc1", "% bound": "92.8%"}
{"smiles": "CC(C)(O)C(/C=C/c1ccccc1)=N/NC(N)=O", "% bound": "96.4%"}
